Source: PubChem
Most compounds without a hit are left out; they make up all but 4.1% or so of the library.
TROY signal inh = inhibitors of TROY-driven NF-kB signaling, primary screen, Q293 LMP1-TROYcd cells, NF-kB luciferase, uHTS | Q293 LMP1-TROYcd NF-kB luciferase reporter, 4 h | inhibition, % at 10 µM | actives 0.98% (n = 360,000) | AID 1347056, 2019;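 active = compounds whose plate-normalised and pattern-corrected inhibition of the luciferase reporter signal at the single screening dose is 50% or more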
LMP1 NFkB inh = EBV LMP1-driven NF-kappaB luciferase reporter inhibitors, primary screen, cell-based, luminescence, single point; actives 0.69% (n = 350,000); LMP1-induced NF-kappaB luciferase reporter cells; inhibition, % at 12.5 µM; in the data active = inhibition above about 41%; inconclusive = no clear call, values can overlap the other calls;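 also: 0% = neutral control wells and 100% = reference inhibitor control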
TWEAK-Fn14 inh = inhibitors of TWEAK-Fn14 signaling, primary screen, luciferase reporter cells, uHTS; TWEAK-stimulated Fn14 reporter cells, luciferase luminescence, 8 h; inhibition, % at 10 µM; actives 2% (n = 360,000); in the data active = inhibition above about 50%
Peg3 prom inh-1 = Peg3 promoter-driven luciferase inhibitors, primary screen, cell-based, HeLa, luciferase luminescence; HeLa PEG-Prom luciferase reporter, overnight; inhibition, % at 20 µM; actives 1.7% (n = 360,000);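 active = inhibition of at least 50% at 20 µM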
TRPM1 prom inh = inhibitors of MITF-dependent TRPM1 promoter reporter, primary screen, cell-based, SK-MEL-5, single point, luciferase; SK-MEL-5 TRPM1 promoter luciferase, 24 h; inhibition, % at 12.5 µM; actives 0.83% (n = 330,000);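 active = mean inhibition across replicates of 60% or more, whatever share of single replicates reaches that level; inconclusive = some that reach 60%, reason not given; inactive = mean inhibition across replicates below 60%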
Shn3 inh set2 = reduction of Shn3 3'UTR firefly luciferase signal, primary screen, Schnurri-3 inhibitor project, cell-based, Clone20 osteoblasts, set 2; Clone20 osteoblast Shn3 3'UTR firefly luciferase, 24 h; inhibition, % at 12.5 µM; actives 0.52% (n = 360,000); AID 588674, 2011;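 active = mean inhibition of at least 75% with every replicate also reaching 75%; inconclusive = mean inhibition at least 75% but some replicate below; inactive = mean inhibition below 75%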;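 also: 0% = median of neutral control wells and 100% = pilot-screen positive control compound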
Peg3 prom inh-2 = Peg3 promoter reporter inhibitors, retest, confirmation, cell-based, HeLa, luciferase reporter, single concentration | AID 602417, 2012 | HeLa PEG-Prom luciferase reporter, luminescence, overnight | shares compounds with Peg3 prom inh-1 | actives 84% (n = 1,300) | inhibition, % at 20 µM;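 active = at 20 µM dose, 40% or more inhibition averaged across four replicates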
Numbers without * were called inactive; ? = inconclusive; . = no result shown.

SMILES	TROY signal inh	LMP1 NFkB inh	TWEAK-Fn14 inh	Peg3 prom inh-1	TRPM1 prom inh	Shn3 inh set2	Peg3 prom inh-2
COc1cccc(Nc2nc(C(N)Cc3ccccc3)cs2)n1 (configuration not stated)	-19	.	16	89*	.	4	96*
O=C1OCCC1Sc1nnc(-c2ccc(Cl)cc2Cl)o1 (configuration not stated)	52*	50*	83*	71*	40	28	63*
CCCCOC(=O)Cn1c(=O)n(CC(=O)OCCCC)c2ccccc21	3	2	-12	1	5	-18	.
Cc1ccc2nc(NC(=O)CSCC(=O)OCC(=O)c3ccccc3)sc2c1	73*	20	96*	53*	53	31	71*
CCN1CCN(c2ccc(S(=O)(=O)N3CCOCC3)cc2NC(=O)/C=C/c2ccc([N+](=O)[O-])cc2)CC1	-17	2	-17	70*	64*	3	75*
Cc1ccc(N(CC(=O)Nc2ccc3c(c2)OCCO3)S(=O)(=O)c2c(C)n[nH]c2C)cc1	-2	2	26	-5	-2	20	.
O=C(CNC(=O)C(c1ccccc1)c1ccccc1)N/N=C/c1ccc(O)cc1O	13	17	4	51*	38	79	65*
O=C(O)CSCC(=O)Nc1ccc(C2CCCCC2)cc1	83*	58*	92*	71*	74*	54	77*
COc1ccc2sc(N(CCCN(C)C)C(=O)c3ccc(S(=O)(=O)N4CCCc5ccccc54)cc3)nc2c1	-17	-17	-43	84*	77*	11	96*
O=C(c1cccs1)N1CCN=C1SCc1ccccc1	-2	2	-1	-4	-15	1	.
COc1cc(C=C2CN(C)C(=O)C2=O)ccc1O	-3	-8	2	3	.	-16	.
O=C(c1ccc(Cl)cc1)N1CCCCC(Sc2nnc(-c3ccc4c(c3)OCO4)o2)C1=O (configuration not stated)	58*	75*	98*	54*	80*	70	58*
COc1cccc(CC2(CO)CCCN(C(=O)c3cc[n+]([O-])cc3)C2)c1 (configuration not stated)	-2	1	5	3	-7	-6	.
COc1ccc(-c2nn(-c3ccccc3)cc2CO)cc1	-73	-11	-2	-150	-47	-9	.
CN(CCOc1ccc(Cl)cc1)C(=O)c1cc(-c2ccco2)nc2ccccc12	8	11	28	64*	8	3	79*
CCOc1cc(CN2CCN(c3ncccn3)CC2)ccc1OC	12	5	2	6	-3	-43	.
CSc1sc(C(=O)N2CCCCC2)c(-c2cccs2)c1C#N	-9	-1	-8	23	12	-19	.
NC(N)=N/N=C/c1ccc(OCc2ccccc2)c(OCc2ccccc2)c1	16	-24	-12	103*	82*	67	99*
COc1cc(/C=C2\SC(=S)N(CCC(=O)N3CCCCC3)C2=O)cc(OC)c1OC	27	7	34	68*	13	-10	47*
Cc1ccc2nc(/C(C#N)=C\c3ccc([N+](=O)[O-])o3)[nH]c2c1	45	-14	99*	105*	92*	99*	84*
O=C(Nc1ccc(S(=O)(=O)N2CCOCC2)cc1)c1cc(-c2ccccc2O)n[nH]1	27	-10	3	47	-4	.	.
Cc1cc(C)c2nc(NNC(=O)c3ccc(S(=O)(=O)N4CCCCC4)cc3)sc2c1	-3	31	-23	55*	.	11	66*
NC(=O)c1nsc(C(=O)N(c2ccccc2F)C(C(=O)NCc2ccccc2)c2ccc(O)cc2)c1N (configuration not stated)	13	3	23	75*	-1	2	57*
Cc1ccc(NC(=O)C(C)Sc2n[nH]c(CNc3ccccc3)n2)cc1 (configuration not stated)	-18	-8	20	18	11	0	.
COc1ccccc1NC(=O)Nc1nc(C(N)CCc2ccccc2)cs1 (configuration not stated)	7	.	11	88*	.	33	95*
SMILES	TROY signal inh	LMP1 NFkB inh	TWEAK-Fn14 inh	Peg3 prom inh-1	TRPM1 prom inh	Shn3 inh set2	Peg3 prom inh-2
CCN(C[C@H]1N[C@@](Cc2ccccc2)(C(=O)OC)[C@H]2C(=O)N(C)C(=O)[C@@H]12)C(=O)Nc1ccc(Cl)cc1	-9	-213	-13	6	-6	-24	.
COc1cc(OC)c2c(-c3ccccc3)cc(=O)oc2c1C(CCN1CCN(c2ccccc2)CC1)c1ccc(N(C)C)cc1 (configuration not stated)	-6	1	0	12	-1	12	.
Oc1cc(NCCN2CCOCC2)cc2cccnc12	-30	11	9	20	?	-8	.
OC(c1ccccc1)c1nc(-c2cc(F)cc(F)c2)cs1 (configuration not stated)	-12	.	-15	-39	.	-28	.
COCCn1c(SCc2ccc(OC)c(F)c2)nnc1-c1ccncc1	-15	2	9	14	-6	-15	.
CC(C)(C)c1ccc(OCCCNCc2ccccc2)cc1	-1	8	-1	112*	43	-9	61*
NC(=O)NC(=O)COC(=O)/C=C/c1cccc(Br)c1	4	1	-5	6	1	-1	.
N#Cc1cccc(NC(=O)COC(=O)c2cccc(N3C(=O)c4ccccc4C3=O)c2)c1	-8	3	-4	11	-1	8	.
COCCNC(=O)/C(C#N)=C/C=C/c1ccccc1[N+](=O)[O-]	-23	-94	46	53*	51	52	14
COc1cc(CN(C(=S)NCC(=O)NC2CC2)C2CCCC2)cc(OC)c1OC	4	-4	-18	1	2	-1	.
O=[N+]([O-])CC1(n2nc3ccccc3n2)CCCCC1	18	1	37	67*	1	5	-2
CC(=O)NC(c1ccc(C)cc1)c1cc(Cl)c2cccnc2c1O (configuration not stated)	18	29	12	65*	43	87*	56*
CCC(=O)NC(c1cccs1)c1cc([N+](=O)[O-])c2cccnc2c1O (configuration not stated)	1	8	11	53*	0	28	54*
CN(C)c1ccc(N=Nc2nc3ccccc3n2C)cc1	90*	57*	104*	104*	?	.	88*
